High-throughput results deposited in PubChem BioAssay by National Center for Advancing Translational Sciences (NCATS).
DT40 TDP1 CPT = DT40-hTDP1 cell growth loss with CPT; 12% of 420,000 active; Potency, µM (highest dose often 46.2 µM), for the others: top-dose activity change, negative = growth inhibition, actives largely listed as inhibitors; chicken DT40 Tdp1-/-;hTDP1 cells + 20 nM CPT, ATP luminescence, 48 h; note: potency is the fitted concentration of half-maximal effect; nearly all actives have a fitted effect of over 55% in size
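Chicken DT40 Tdp1-/- cells complemented with human TDP1, 400 cells/well, exposed to compounds plus 20 nM camptothecin for at least 48 h at 37 C; viability read as ATP content by CellTiter-Glo luminescence.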
HT1080NT lethal = kills 2HG-producing HT-1080-NT fibrosarcoma cells; 1.6% of 360,000 active; AID 686970; Potency, µM (doses to about 46.1 µM), for inactives: at the top dose activity, negative = less viability, hits mostly cytotoxic; HT-1080-NT fibrosarcoma viability, CellTiter-Glo ATP luminescence, 48 h;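 note: NT is the 2HG producing partner of a matched IDH1 knockdown line; potency is the fitted concentration of half-maximal effect; 0% = DMSO-treated cells and -100% = media-only wells without cells; nearly all actives have a fitted effect of over 55% in size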
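Luminescent CellTiter-Glo readout after 48 hours of compound exposure at 37 degrees C defined viability of HT-1080-NT cells. Activity was normalized to DMSO wells and cell-free media wells; concentration-response curves were fitted and assigned curve classes.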
TDP1 cell noCPT = qHTS for Inhibitors of human tyrosyl-DNA phosphodiesterase 1 (TDP1): qHTS in cells in absence of CPT. DT40 Tdp1-/- hTDP1 cells, no CPT, ATP luminescence, 48 h. Potency, µM (highest dose often 46.2 µM), for the others: top-dose activity change, negative = growth inhibition, hits mostly inhibitors. 15% of 420,000 active; note: potency is the fitted concentration of half-maximal effect; nearly all actives have a fitted effect of over 55% in size
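Seeded 400 DT40-hTDP1 cells/well (vehicle DMSO, no 20 nM CPT); pinned compounds; ≥48 hr at 37 °C; CellTiter-Glo luminescence as viability measure.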
ELG1 DNA repair = ELG1-dependent DNA repair inhibition; AID 504467; HEK293T ELG1-luciferase reporter, luminescence, 16 h; DNA damage induced by 5-fluorouridine; Potency, µM (highest dose often 46.1 µM), for inactives: at the highest dose activity change, negative = inhibition, hits mostly inhibitors; 2.3% of 330,000 active; note: potency is the fitted concentration of half-maximal effect; nearly all actives have a fitted effect of over 55% in size
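In this reporter screen, reduction of luminescence relative to DMSO vehicle indicated activity. Compounds and 5-fluorouridine were added together to 2,000 cells per well, incubated for 16 hr at 37 °C, then developed with ONE-Glo.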
HT1080 IDH1KD tx = HT-1080 IDH1 knockdown cell toxicity (counter line); Potency, µM (top dose mostly 46.1 µM), without a hit: at the top dose activity, negative = toxicity, actives largely listed as cytotoxic; HT-1080 IDH1 knockdown viability, ATP luminescence, 48 h; 2% of 360,000 active;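 note: potency is the fitted concentration of half-maximal effect; 0% = DMSO wells and -100% = cell-free medium wells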
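Luminescent ATP read-out (CellTiter-Glo, 10 min at room temperature) after 48 h compound exposure at 37 °C gave viability of IDH1-knockdown HT-1080 cells. Activity was normalised to DMSO and cell-free wells, then fitted as concentration-response curves.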
IL-1B inflam inh = blocks inflammasome-driven IL-1 beta release | THP-1 LPS/ATP IL-1B secretion, AlphaLISA, 16 h; active compounds read low | activity change, % at 57.5 µM | 4.7% of 360,000 active | AID 743279; in the data active = activity change below about -50%; inconclusive = mostly about -30% to -49%
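Secreted IL-1B measured by AlphaLISA bead assay after 16 h compound exposure of THP-1 cells; compounds (final up to 57.5 uM) added 1 h before LPS (250 ng/mL) and ATP (1.25 mM) stimulation; lower signal means less secretion.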
Numbers without * were called inactive; ? = inconclusive; · = not tested or not shown; [ ] = dose if it differs, or a comment. The list is not random: actives were taken first. Their share in the collection is about 19%. Unless noted, calls come from the whole dose curve; as a rule, active = well fitted curve in the direction sought with a large enough effect; inconclusive = small, poorly fitted or top-dose-only effect, or another doubt; inactive = no such curve, though single readings can be large; an effect the other way counts as inactive or inconclusive. Unless noted, % is set by controls: 0 for no effect and ±100 for the full control effect.

SMILES | DT40 TDP1 CPT | HT1080NT lethal | TDP1 cell noCPT | ELG1 DNA repair | HT1080 IDH1KD tx | IL-1B inflam inh
Cc1cc(C)n(-c2cc(C(C)(C)C)nc3c(-c4ccc(Cl)cc4)cnn23)n1 | 11µM* | ? | ? | 0% | ? | -2
COCCNC(=O)C1(C)CCCN(Cc2ccc(OCc3ccccc3)cc2)C1 (stereo unspecified) | 26µM* | -5% | 21µM* | · | -11% | -23
C[C@H](CO)N1C[C@H](C)[C@H](CN(C)S(=O)(=O)c2ccc(F)cc2)OCc2cnnn2CCCC1=O | 15% | 4% | -39% | · | 3% | -9
CCOc1ccc(CNC(=O)COc2cc(=O)n(C)c3ccccc23)cc1 | -4% | · | ? | · | · | ·
O=C(c1ccc2c(c1)OCO2)N1CCc2ccccc2C1 | ? | -3% | ? | ? | -22% | 28
N#Cc1ccccc1S(=O)(=O)N1CCN(c2nc(-c3ccccc3)nc3ccccc23)CC1 | 16µM* | 17% | 11µM* | · | 13% | 4
O=C(COC(=O)Cn1cnc2ccccc2c1=O)Nc1ccccc1Sc1ccc(Cl)cc1 | 13µM* | -2% | 26µM* | -6% | -1% | 0
CCOCCCNC(=S)Nc1ccc2nc3n(c(=O)c2c1)CCCCC3 | -18% | -3% | -25% | 4% | 0% | -64*
CCCCC(CC)COC(=O)c1ccccc1C(=O)O (stereo unspecified) | -2%[92.5 µM] | · | -15%[92.5 µM] | · | · | ·
COCCN1CCN(C(=O)c2cc(COc3cc(C)ccc3C)on2)CC1 | ? | 1% | ? | ? | 4% | -6
Cn1c(=O)c(-c2cccc(Cl)c2)nc2cncnc21 | 9% | · | -27% | · | · | ·
Cn1c(NCC2CCCCC2)nc2cc(-c3ccsc3)sc2c1=O | 26µM* | 19% | ? | · | 0% | 12
CCc1cc(=O)oc2c3c(cc(OCC(=O)NCc4ccccn4)c12)OC(C)(C)CC3 | 23µM* | 0% | ? | ? | -3% | -22
Fc1ccc(NC(=S)NCc2ccccc2Cl)cc1 | 0% | 7% | -4% | -16% | 1% | -71*
O=C(C[C@H]1C[C@H]2c3cc(NS(=O)(=O)c4ccc(F)cc4)ccc3O[C@H]2[C@H](CO)O1)NCc1ccncc1 | -15% | -2% | -18% | · | 5% | -7
COC(=O)[C@]1(C)N[C@H](CN(C)C(=O)C2CCCCC2)[C@@H]2C(=O)N(Cc3ccccc3)C(=O)[C@@H]21 | -3% | 8% | 12% | 22% | 6% | 13
CCOC(=O)C1=C(CSc2nc(CC)c(C)cc2C#N)OC(N)=C(C#N)C1c1ccc(OC)cc1 (stereo unspecified) | ? | -1% | 16µM* | 13% | 7% | 5
COc1cc(OC)c(/C=C/c2c3ccccc3cc[n+]2C)c(OC)c1 | 0.32µM* | · | 0.089µM* | · | · | ·
CCC(C)(C)C1CCc2[nH]nc(C(=O)NCCNC(=O)OC(C)(C)C)c2C1 (stereo unspecified) | ? | -3% | ? | ? | -17% | -2
NC(=O)NC(CC(=O)NNC(=O)c1ccccn1)c1ccccc1Cl (stereo unspecified) | -10% | -4% | 9% | 15% | -4% | 53
O=C(COC(=O)c1ccc(CO)cc1)Nc1ccc2ccccc2c1 | 1% | -1% | 15% | 16% | -1% | 14
COc1ccccc1-c1nc2n(n1)C(c1ccccc1Cl)C(C(=O)Nc1cccnc1)=C(C)N2 (stereo unspecified) | ? | · | 21µM* | · | · | ·
Cc1cccc(NC(c2ccc(O)cc2)c2ccc3ccc(C)nc3c2O)n1 (stereo unspecified) | 23µM* | -1% | 16µM* | -4% | -13% | -71*
Cc1ccc(NC(=O)c2ccc3snnc3c2)cc1Cl | -10% | · | -16% | · | · | ·
CCOC(=O)N1CCN(C(=O)CCc2c(C)nc3c(c(C)nn3-c3ccc(C)c(C)c3)c2C)CC1 | ? | -4% | 16µM* | 7% | -3% | 23
SMILES | DT40 TDP1 CPT | HT1080NT lethal | TDP1 cell noCPT | ELG1 DNA repair | HT1080 IDH1KD tx | IL-1B inflam inh
O=C(NCc1ccco1)c1ccc(Br)s1 | -15% | -2% | -17% | -9% | 1% | -9
Cc1ccc(S(=O)(=O)N2CCN(C(=O)CSC(=S)N3CCCC3)CC2)c(C)c1 | 5.2µM* | -7% | 3.3µM* | ? | 0% | 6
O=c1oc2cccnc2n1CCS(=O)(=O)c1ccc(F)cc1 | -4% | -11% | -18% | 6% | -3% | -66*
C[C@H](CCC(=O)NCC(=O)O)C1CC[C@H]2C3CC[C@@H]4C[C@H](O)CC[C@]4(C)C3C[C@H](O)[C@]12C (stereo partly specified) | 0% | · | -1% | · | · | ·
CC1(C)OC(=O)C2(Cc3cc([N+](=O)[O-])ccc3N3CCCCCC32)C(=O)O1 (stereo unspecified) | -6% | · | -11% | · | · | ·
COCCNC(=O)C1CCCN(Cc2ccc(C#N)cc2)CC1 (stereo unspecified) | -26% | 11% | -13% | · | 18% | 10
Cc1ccc(NC(=O)C2CCN(S(=O)(=O)c3ccc4c(c3)NC(=O)CO4)CC2)cc1 | 3% | -5% | ? | -4% | -7% | -7
Cc1cc(C(=O)COC(=O)/C=C/c2ccco2)c(C)n1C | 10% | 3% | 1% | ? | 5% | ?
COc1cc(NC(=S)NCCCN2CCOCC2)c(OC)cc1Cl | 0% | 1% | -9% | -21% | -1% | 29
CCN(C(=O)CSc1nnc(-c2ccc(Cl)cc2)o1)c1ccccc1 | ? | · | 21µM* | · | · | ·
CCCN(CC(=O)Nc1ccccc1OC)C(=O)C1CCCC1 | ? | -3% | 21µM* | 4% | -1% | 4
O=C(N/N=C/c1ccncc1)c1ccccc1[N+](=O)[O-] | 5% | 17% | -10% | 9% | 11% | -6
O=S(=O)(c1ccccc1F)N1CCN(c2nc(-c3cccs3)nc3ccccc23)CC1 | ? | 23% | 11µM* | · | 20% | ·
COc1ccc(CNc2ncnc3c2[nH]c2cc(OC)c(OC)cc23)cc1 | ? | -15% | ? | ? | ? | -95*
CCCCCCCCS(=O)c1sc2nc3c(cc2c1N)CCCC3 (stereo unspecified) | 13µM* | -6% | ? | · | -5% | 16
O=C(O)C1CCCN(S(=O)(=O)c2ccccc2)C1 (stereo unspecified) | 13% | 0% | -16% | 2% | -1% | 0
